# Publication PMC7862700, “An all-to-all approach to the identification of sequence-specific readers for epigenetic DNA modifications on cytosine”
# Assays:
# Assay in all cases: DAPPL (digital affinity profiling via proximity ligation, sequencing); 10 mM Tris-HCl pH 7.5, 50 mM NaCl, 1 mM DTT, 4% glycerol, room temperature, 30 min; GST-TFs on glutathione beads, 16-mer random dsDNA library, 0.1% formaldehyde crosslink after washing; high values mean tight binding
# FEV = molecular target: T1, FEV (Homo sapiens, UniProt Q99581 1-238); settings: protein: recombinant; tags: N-terminal GST; dsDNA, one strand shown
# T1 sequence: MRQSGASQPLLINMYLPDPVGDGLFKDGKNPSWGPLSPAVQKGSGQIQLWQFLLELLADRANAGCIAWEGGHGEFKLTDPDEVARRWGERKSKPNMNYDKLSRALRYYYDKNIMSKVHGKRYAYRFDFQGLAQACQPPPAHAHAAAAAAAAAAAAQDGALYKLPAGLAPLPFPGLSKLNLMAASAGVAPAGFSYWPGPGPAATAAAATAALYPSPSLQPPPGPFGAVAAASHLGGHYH
# In short: (§1)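 Each value of binding signal is a hexamer's read frequency for a factor divided by the same hexamer's frequency in the tag-only sample. Barcoded, bead-captured GST fusions of human transcription factors made in yeast were pooled with that sample and incubated with 200 nmole of a random double-stranded 16-mer DNA library in Tris/NaCl/DTT/glycerol buffer at room temperature for 30 min. Washing, 0.1% formaldehyde crosslinking, proximity ligation, PCR and Illumina NextSeq500 sequencing followed.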
# ETV5 = ETV5 (Homo sapiens, UniProt P41161 1-510); settings: protein: recombinant; tags: N-terminal GST; dsDNA, one strand shown
# In short: as §1
# HSF1 = HSF1 (Homo sapiens, UniProt Q00613 1-529); settings: protein: recombinant; tags: N-terminal GST; chain copies: 3; dsDNA, one strand shown
# In short: as §1
# SPIC = molecular target: T2, SPIC (Homo sapiens, UniProt Q8N5J4 1-248); settings: protein: recombinant; tags: N-terminal GST; dsDNA, one strand shown
# T2 sequence: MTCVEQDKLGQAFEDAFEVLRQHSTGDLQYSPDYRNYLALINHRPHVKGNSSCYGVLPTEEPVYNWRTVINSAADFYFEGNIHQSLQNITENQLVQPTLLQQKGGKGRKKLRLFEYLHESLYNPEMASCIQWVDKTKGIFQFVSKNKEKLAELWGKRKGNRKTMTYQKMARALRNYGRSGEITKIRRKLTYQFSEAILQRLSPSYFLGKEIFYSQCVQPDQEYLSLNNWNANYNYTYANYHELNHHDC
# In short: as §1
# ELF4 = ELF4 (Homo sapiens, UniProt Q99607 1-663); settings: protein: recombinant; tags: N-terminal GST; dsDNA, one strand shown
# In short: as §1
# ELK4 = molecular target: T3, ELK4 (Homo sapiens, UniProt P28324-2 1-405); settings: protein: recombinant; tags: N-terminal GST; dsDNA, one strand shown
# T3 sequence: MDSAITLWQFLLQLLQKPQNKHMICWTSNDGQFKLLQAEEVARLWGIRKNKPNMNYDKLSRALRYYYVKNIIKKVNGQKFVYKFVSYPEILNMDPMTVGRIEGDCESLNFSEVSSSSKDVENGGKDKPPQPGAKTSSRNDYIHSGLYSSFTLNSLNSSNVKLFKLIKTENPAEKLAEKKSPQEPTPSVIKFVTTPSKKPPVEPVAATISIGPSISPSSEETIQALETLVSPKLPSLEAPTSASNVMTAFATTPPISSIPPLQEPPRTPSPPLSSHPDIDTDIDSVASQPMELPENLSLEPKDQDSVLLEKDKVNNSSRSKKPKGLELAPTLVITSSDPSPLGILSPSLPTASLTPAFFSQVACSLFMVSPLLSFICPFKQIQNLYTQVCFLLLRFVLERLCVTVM
# In short: as §1
# ETV2 = molecular target: T4, ETV2 (Homo sapiens, UniProt O00321 1-342); settings: protein: recombinant; tags: N-terminal GST; dsDNA, one strand shown
# T4 sequence: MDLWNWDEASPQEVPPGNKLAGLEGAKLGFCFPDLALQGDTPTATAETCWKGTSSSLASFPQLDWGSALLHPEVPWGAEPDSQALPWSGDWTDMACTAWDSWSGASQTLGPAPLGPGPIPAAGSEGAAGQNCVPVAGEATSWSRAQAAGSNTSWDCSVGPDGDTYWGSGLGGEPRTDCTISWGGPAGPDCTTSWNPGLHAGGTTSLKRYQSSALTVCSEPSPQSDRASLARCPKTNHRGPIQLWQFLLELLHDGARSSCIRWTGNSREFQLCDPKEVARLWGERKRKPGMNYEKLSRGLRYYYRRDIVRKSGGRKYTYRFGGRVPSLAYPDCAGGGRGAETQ
# In short: as §1
# ELF3 = molecular target: T5, ELF3 (Homo sapiens, UniProt P78545 1-371); settings: protein: recombinant; tags: N-terminal GST; dsDNA, one strand shown
# T5 sequence: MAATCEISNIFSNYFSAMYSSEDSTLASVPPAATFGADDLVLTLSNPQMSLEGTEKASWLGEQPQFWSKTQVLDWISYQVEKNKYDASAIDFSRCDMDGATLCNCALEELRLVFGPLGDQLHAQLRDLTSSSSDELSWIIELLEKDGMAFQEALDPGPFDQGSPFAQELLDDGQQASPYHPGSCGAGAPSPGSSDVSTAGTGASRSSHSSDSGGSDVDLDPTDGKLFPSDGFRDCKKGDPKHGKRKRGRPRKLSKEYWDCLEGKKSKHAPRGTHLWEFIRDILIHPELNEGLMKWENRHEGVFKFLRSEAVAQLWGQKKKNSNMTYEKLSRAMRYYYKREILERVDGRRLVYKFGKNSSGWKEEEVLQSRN
# In short: as §1
# CRX = CRX (Homo sapiens, UniProt O43186 1-299); settings: protein: recombinant; tags: N-terminal GST; dsDNA, one strand shown
# In short: as §1
# ETV1 = ETV1 (Homo sapiens, UniProt P50549 1-477); settings: protein: recombinant; tags: N-terminal GST; dsDNA, one strand shown
# In short: as §1
# ERF = molecular target: T6, ERF (Homo sapiens, UniProt P50548 1-548); settings: protein: recombinant; tags: N-terminal GST; dsDNA, one strand shown
# T6 sequence: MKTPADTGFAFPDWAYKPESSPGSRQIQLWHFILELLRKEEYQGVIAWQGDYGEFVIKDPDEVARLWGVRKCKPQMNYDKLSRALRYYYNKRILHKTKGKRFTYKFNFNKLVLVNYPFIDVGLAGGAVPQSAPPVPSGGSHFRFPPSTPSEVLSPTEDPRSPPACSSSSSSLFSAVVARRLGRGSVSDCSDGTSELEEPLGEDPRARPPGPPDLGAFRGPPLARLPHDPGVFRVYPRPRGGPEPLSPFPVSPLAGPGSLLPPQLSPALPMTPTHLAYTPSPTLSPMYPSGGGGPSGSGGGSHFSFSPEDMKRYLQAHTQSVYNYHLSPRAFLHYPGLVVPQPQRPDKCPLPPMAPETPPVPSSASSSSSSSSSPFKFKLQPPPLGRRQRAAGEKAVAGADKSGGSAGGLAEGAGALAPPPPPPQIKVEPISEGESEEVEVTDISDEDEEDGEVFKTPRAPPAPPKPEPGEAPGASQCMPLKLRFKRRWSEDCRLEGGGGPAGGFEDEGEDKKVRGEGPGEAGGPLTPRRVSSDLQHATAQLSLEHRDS
# In short: as §1
# ETV3L = molecular target: T7, ETV3L (Homo sapiens, UniProt Q6ZN32 1-361); settings: protein: recombinant; tags: N-terminal GST; dsDNA, one strand shown
# T7 sequence: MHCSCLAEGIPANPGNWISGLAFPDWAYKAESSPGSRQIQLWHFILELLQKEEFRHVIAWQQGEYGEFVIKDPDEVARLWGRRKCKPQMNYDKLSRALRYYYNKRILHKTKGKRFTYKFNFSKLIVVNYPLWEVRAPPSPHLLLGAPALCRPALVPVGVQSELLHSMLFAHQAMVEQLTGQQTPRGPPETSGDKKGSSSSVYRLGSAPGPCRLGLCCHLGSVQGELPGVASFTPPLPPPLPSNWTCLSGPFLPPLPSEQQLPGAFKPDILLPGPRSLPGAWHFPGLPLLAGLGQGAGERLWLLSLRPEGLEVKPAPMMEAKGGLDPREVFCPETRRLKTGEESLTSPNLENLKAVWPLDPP
# In short: as §1
# ETS2 = molecular target: T8, ETS2 (Homo sapiens, UniProt P15036 1-469); settings: protein: recombinant; tags: N-terminal GST; dsDNA, one strand shown
# T8 sequence: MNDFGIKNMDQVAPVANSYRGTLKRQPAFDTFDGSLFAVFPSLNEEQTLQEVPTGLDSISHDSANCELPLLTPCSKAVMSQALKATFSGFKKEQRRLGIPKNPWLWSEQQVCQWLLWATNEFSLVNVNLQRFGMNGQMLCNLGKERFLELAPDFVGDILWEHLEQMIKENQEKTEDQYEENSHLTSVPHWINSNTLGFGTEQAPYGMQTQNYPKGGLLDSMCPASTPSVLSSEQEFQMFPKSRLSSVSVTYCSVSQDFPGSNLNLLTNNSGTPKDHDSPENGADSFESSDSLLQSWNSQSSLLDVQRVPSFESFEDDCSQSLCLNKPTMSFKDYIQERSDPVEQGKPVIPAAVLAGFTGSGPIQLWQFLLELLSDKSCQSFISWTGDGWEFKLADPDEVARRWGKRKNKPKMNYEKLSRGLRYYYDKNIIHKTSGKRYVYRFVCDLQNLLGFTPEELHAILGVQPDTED
# In short: as §1
# SPDEF = molecular target: T9, SPDEF (Homo sapiens, UniProt O95238 1-335); settings: protein: recombinant; tags: N-terminal GST; dsDNA, one strand shown
# T9 sequence: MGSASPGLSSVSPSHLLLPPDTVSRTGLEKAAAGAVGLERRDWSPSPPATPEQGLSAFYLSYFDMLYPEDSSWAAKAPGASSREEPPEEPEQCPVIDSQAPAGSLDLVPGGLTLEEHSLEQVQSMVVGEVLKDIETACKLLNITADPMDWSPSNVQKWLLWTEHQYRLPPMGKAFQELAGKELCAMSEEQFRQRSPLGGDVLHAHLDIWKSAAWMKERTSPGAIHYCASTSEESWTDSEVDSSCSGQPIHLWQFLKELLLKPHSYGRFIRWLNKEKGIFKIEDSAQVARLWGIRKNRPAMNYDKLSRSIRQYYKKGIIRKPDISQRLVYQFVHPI
# In short: as §1
# ETV7 = molecular target: T10, ETV7 (Homo sapiens, UniProt Q9Y603 1-341); settings: protein: recombinant; tags: N-terminal GST; dsDNA, one strand shown
# T10 sequence: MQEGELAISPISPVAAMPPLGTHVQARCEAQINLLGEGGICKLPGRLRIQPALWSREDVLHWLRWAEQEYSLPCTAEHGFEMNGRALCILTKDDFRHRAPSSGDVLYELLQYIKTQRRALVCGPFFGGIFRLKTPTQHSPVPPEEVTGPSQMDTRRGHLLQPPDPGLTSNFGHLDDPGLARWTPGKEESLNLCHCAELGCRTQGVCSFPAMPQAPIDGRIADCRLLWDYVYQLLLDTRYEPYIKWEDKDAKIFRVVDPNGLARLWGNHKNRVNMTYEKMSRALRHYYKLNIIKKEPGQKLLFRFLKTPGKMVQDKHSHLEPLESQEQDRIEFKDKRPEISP
# In short: as §1
# ELF5 = molecular target: T11, ELF5 (Homo sapiens, UniProt Q9UKW6-2 1-255); settings: protein: recombinant; tags: N-terminal GST; dsDNA, one strand shown
# T11 sequence: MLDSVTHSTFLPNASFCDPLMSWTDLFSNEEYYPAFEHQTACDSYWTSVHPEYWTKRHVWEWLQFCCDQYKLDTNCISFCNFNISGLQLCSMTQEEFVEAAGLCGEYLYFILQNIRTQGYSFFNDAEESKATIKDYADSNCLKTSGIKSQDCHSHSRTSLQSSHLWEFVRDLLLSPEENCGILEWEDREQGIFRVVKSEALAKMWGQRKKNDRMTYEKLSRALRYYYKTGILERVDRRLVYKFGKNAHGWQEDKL
# In short: as §1
# ETV3 = molecular target: T12, ETV3 (Homo sapiens, UniProt P41162-2 1-143); settings: protein: recombinant; tags: N-terminal GST; dsDNA, one strand shown
# T12 sequence: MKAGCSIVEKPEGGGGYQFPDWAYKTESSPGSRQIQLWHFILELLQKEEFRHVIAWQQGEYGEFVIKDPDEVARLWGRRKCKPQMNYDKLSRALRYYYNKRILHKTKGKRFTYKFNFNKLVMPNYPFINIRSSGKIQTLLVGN
# In short: as §1
# ETV6 = ETV6 (Homo sapiens, UniProt P41212 1-452); settings: protein: recombinant; tags: N-terminal GST; dsDNA, one strand shown
# In short: as §1
# Sequence of ELF4 (Q99607 whole entry): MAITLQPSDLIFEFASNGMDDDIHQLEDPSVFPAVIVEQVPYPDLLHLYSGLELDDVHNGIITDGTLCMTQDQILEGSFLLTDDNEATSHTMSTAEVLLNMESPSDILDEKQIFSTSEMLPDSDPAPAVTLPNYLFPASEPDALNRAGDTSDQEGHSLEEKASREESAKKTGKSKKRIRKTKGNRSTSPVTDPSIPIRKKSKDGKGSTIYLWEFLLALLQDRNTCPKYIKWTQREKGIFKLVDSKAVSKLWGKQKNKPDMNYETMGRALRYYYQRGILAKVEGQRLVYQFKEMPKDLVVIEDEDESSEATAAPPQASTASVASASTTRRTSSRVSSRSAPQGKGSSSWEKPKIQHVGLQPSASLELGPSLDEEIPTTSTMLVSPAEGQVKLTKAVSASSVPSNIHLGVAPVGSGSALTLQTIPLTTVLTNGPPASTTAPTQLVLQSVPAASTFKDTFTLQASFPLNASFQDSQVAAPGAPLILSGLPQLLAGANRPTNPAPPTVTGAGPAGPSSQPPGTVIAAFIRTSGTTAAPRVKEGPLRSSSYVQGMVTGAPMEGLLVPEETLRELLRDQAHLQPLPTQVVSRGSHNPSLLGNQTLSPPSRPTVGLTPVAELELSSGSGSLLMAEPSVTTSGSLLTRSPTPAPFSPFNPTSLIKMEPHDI
# Sequence of CRX (O43186 whole entry): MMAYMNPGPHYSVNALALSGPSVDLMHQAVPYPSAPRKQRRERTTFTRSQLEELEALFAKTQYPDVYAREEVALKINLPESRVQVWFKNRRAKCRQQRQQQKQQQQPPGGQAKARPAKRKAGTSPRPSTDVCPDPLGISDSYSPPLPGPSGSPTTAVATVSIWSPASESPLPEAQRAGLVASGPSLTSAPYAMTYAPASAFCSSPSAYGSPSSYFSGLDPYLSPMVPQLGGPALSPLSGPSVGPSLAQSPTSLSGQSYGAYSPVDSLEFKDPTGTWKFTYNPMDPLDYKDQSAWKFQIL
# Sequence of ETV1 (P50549 whole entry): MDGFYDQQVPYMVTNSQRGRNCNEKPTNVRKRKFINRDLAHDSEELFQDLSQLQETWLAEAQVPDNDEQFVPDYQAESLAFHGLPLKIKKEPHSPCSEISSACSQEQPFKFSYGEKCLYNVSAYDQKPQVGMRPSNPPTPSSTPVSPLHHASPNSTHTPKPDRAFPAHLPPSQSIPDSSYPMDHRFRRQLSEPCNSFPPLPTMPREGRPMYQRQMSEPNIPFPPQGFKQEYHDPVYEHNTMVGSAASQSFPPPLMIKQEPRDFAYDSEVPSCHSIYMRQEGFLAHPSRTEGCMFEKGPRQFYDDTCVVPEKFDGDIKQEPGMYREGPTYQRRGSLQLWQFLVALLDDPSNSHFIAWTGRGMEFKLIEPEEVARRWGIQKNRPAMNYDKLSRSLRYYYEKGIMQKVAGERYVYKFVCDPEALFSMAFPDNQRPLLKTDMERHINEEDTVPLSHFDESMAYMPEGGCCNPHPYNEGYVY
# Sequence of ETV5 (P41161 whole entry): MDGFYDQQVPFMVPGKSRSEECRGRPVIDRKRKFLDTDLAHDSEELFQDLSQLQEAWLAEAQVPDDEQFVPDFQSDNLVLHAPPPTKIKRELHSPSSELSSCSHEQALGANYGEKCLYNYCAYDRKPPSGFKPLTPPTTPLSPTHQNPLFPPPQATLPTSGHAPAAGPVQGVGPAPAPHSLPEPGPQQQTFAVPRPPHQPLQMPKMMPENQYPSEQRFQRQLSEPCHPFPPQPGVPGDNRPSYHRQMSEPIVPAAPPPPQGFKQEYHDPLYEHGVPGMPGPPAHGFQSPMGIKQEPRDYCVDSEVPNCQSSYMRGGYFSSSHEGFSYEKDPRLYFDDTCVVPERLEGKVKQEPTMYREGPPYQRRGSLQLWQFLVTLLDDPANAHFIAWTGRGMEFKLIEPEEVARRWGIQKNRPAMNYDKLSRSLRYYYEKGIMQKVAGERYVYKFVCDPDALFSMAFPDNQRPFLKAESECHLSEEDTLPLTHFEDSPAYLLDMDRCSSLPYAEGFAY
# Sequence of HSF1 (Q00613 whole entry): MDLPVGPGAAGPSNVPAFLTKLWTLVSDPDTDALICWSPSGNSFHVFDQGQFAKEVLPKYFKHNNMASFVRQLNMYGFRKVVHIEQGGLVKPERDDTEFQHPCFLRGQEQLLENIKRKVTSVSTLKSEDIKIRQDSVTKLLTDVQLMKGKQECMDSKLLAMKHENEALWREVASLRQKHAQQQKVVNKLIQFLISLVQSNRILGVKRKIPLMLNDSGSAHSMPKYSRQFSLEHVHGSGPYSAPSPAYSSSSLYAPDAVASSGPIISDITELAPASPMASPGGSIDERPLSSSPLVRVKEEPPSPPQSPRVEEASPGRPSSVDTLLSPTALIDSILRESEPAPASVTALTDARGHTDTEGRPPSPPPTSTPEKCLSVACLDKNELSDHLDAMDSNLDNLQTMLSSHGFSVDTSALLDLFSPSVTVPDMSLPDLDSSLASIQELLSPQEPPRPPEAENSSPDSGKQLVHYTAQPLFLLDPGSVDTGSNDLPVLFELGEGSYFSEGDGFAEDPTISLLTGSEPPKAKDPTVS
# Sequence of ETV6 (P41212 whole entry): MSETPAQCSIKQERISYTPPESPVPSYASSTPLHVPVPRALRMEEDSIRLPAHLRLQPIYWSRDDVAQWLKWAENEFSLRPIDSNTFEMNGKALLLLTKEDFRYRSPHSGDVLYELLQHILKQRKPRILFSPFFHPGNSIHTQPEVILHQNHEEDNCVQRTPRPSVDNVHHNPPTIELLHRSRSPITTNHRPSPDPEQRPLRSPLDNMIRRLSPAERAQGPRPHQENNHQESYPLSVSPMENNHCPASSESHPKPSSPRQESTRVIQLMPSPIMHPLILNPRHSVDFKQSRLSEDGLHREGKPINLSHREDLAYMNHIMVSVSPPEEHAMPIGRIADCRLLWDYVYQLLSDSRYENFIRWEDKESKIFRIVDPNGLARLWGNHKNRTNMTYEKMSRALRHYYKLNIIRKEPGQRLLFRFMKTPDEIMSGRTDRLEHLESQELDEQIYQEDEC
sequence,measurement,setting,value
CCCTCG,binding signal,FEV,"1.19 fold enrichment (6-mer frequency, TF over GST control)"
same,binding signal,ETV5,"1.19 fold enrichment (6-mer frequency, TF over GST control)"
same,binding signal,HSF1,"1.22 fold enrichment (6-mer frequency, TF over GST control)"
same,binding signal,SPIC,"1.25 fold enrichment (6-mer frequency, TF over GST control)"
same,binding signal,ELF4,"1.36 fold enrichment (6-mer frequency, TF over GST control)"
same,binding signal,ELK4,"1.36 fold enrichment (6-mer frequency, TF over GST control)"
same,binding signal,ETV2,"1.25 fold enrichment (6-mer frequency, TF over GST control)"
same,binding signal,ELF3,"1.17 fold enrichment (6-mer frequency, TF over GST control)"
same,binding signal,CRX,"1.06 fold enrichment (6-mer frequency, TF over GST control)"
same,binding signal,ETV1,"1.25 fold enrichment (6-mer frequency, TF over GST control)"
same,binding signal,ERF,"1.24 fold enrichment (6-mer frequency, TF over GST control)"
same,binding signal,ETV3L,"1.24 fold enrichment (6-mer frequency, TF over GST control)"
same,binding signal,ETS2,"1.29 fold enrichment (6-mer frequency, TF over GST control)"
same,binding signal,SPDEF,"1.23 fold enrichment (6-mer frequency, TF over GST control)"
same,binding signal,ETV7,"1.3 fold enrichment (6-mer frequency, TF over GST control)"
same,binding signal,ELF5,"1.19 fold enrichment (6-mer frequency, TF over GST control)"
same,binding signal,ETV3,"1.16 fold enrichment (6-mer frequency, TF over GST control)"
same,binding signal,ETV6,"1.18 fold enrichment (6-mer frequency, TF over GST control)"
